Rows were chosen to be rich in hits. Some 1.9% of all compounds tested hit in one or more screens of this group.
PME-1 primary – PME-1 (human) inhibition. Q9Y570. recombinant PME-1, FP-Rh probe fluorescence polarization. inhibition, % at 5.9 µM. 0.53% of 320,000 active. AID 2130;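 active = inhibition above the campaign mean of all compounds plus 3 SD, cut at about 26% in these data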;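 also: competitive labeling of PME-1 active site by serine hydrolase directed probe; 0% = PME-1 with DMSO and 100% = wells lacking PME-1 enzyme; inhibitors block probe labeling so polarization falls and inhibition rises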
GSTO1 counter – GSTO1 inhibition, counter-screen for RBBP9 inhibitors; recombinant GSTO1, activity-based probe fluorescence polarization; inhibition, % at 5.96 µM; 1.1% of 300,000 active; AID 1974;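 active = inhibition above the campaign mean inhibition plus 3 SD, cut at about 35% in these data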;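 also: 0% = GSTO1-1 with DMSO and 100% = wells lacking GSTO1-1 enzyme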
Target sequence (P78417 whole entry, looked up): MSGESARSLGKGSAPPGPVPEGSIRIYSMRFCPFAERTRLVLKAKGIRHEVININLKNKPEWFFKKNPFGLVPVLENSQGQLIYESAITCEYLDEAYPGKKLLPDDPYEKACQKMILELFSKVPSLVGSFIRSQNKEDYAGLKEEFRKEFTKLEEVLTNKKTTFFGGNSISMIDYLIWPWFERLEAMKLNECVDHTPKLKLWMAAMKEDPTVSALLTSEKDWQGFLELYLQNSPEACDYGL
LYPLA2 counter – blocks human lysophospholipase 2, a PME1 counter-screen | O95372 | recombinant LYPLA2, FP-Rh probe fluorescence polarization | inhibition, % at 5.9 µM | 0.38% of 320,000 active;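 active = inhibition above the screen-wide mean plus 3 SD, limit set per campaign, cut at about 26% in these data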;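 also: 0% = LYPLA2 with DMSO and 100% = wells lacking LYPLA2 enzyme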
Target sequence (O95372 whole entry, looked up): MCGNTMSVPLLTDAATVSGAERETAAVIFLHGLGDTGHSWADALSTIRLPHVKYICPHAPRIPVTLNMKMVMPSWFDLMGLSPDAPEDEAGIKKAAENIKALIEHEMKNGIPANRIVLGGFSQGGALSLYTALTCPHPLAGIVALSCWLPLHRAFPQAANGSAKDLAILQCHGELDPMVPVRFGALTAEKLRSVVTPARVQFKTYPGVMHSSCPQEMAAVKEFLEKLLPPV
PREPL inhibitor – human PREPL enzyme inhibition | Q4J6C6 | recombinant PREPL, fluorescence polarization activity-based probe | inhibition, % at 5.96 µM | 0.68% of 320,000 active; in the data active = inhibition above about 43%;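 also: 0% = enzyme with DMSO and 100% = wells lacking enzyme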
LYPLA1 inh – LYPLA1 (human) inhibition in PME1 counter-screen; O75608; recombinant LYPLA1, FP-Rh probe fluorescence polarization; inhibition, % at 5.9 µM; 0.16% of 320,000 active; AID 2174;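 active = inhibition above the mean of all tested compounds plus 3 SD, set per campaign, cut at about 14% in these data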;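 also: inhibitors block serine hydrolase probe labeling of LYPLA1 so polarization falls; 0% = enzyme with DMSO and 100% = wells lacking LYPLA1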
Fam108B counter – Fam108B inhibition, counter-screen for RBBP9 inhibitors. recombinant Fam108B, FP-Rh probe fluorescence polarization. inhibition, % at 9.51 µM. 0.33% of 300,000 active;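 active = inhibition above the screen mean inhibition plus 3 SD, computed separately per campaign, cut at about 18% in these data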;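 also: inhibitors lower polarization as less probe binds the enzyme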
LYPLA2 confirm – counter-screen for PME1 inhibitors: confirmation of human LYPLA2 inhibitors; shares compounds with LYPLA2 counter; recombinant LYPLA2, FP-Rh probe fluorescence polarization; inhibition, % at 5.9 µM; 72% of 1,100 active; AID 2232;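 active = mean inhibition across replicates above the hit cutoff set in the primary screen, cut at about 26% in these data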;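 also: blocked labeling of the enzyme by serine hydrolase FP-Rh probe lowers polarization; 0% = enzyme with DMSO and 100% = wells lacking LYPLA2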
LYPLA2 gel ABPP – inhibitors of human LYPLA2 | shares compounds with LYPLA2 counter | rhLYPLA2 in mouse brain proteome, gel ABPP FP-Rh | inhibition, % at 20 µM | 30% of 150 active | AID 652029;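 active = inhibition of LYPLA2 enzyme probe labeling above about 50%, limit read from the data; inactive = inhibition below that limit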;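 also: loss of FP-Rh probe labeling of the LYPLA2 gel band measured as band density; 0% = DMSO only control band and 100% = blank gel background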
Starred values were filed as active, the others as inactive; · = not tested or not shown.

SMILES	PME-1 primary	GSTO1 counter	LYPLA2 counter	PREPL inhibitor	LYPLA1 inh	Fam108B counter	LYPLA2 confirm	others
CCN(Cc1ccc(OC)c(F)c1)C(=O)C1CCCO1 (stereo not given)	1	-2	-7	-3	-2	-3	·
Cc1ccccc1OCC(O)CN1CCN(CCN2C(=O)c3cccc4cccc(c34)C2=O)CC1 (stereo not given)	1	-7	39*	-17	-3	-5	48*
Cc1ccc(C(=O)N2CC(=O)Nc3ccc(F)cc3C2c2ccccc2)cc1[N+](=O)[O-] (stereo not given)	5	8	34*	5	-3	2	34*
COCCNC(=O)/C(C#N)=C/c1ccc(O)c([N+](=O)[O-])c1	0	11	2	5	0	0	·
COc1ccccc1Nc1ncc(C(=O)N2CCN(Cc3ccc(OC)c(OC)c3OC)CC2)c2ccccc12	6	3	46*	15	2	0	24
CCOc1cccc(CN(C)CC2CCCN(CCc3ccc(Cl)cc3)C2)c1O (stereo not given)	-4	14	-5	22	-1	0	·
CC(CCc1ccccc1)NC(=O)Cn1cccc1C(=O)c1ccccc1 (stereo not given)	-9	-10	-3	-1	-2	0	·
C/C(=N\N1CCN(c2ccccc2)CC1)c1ccncc1	-1	7	8	13	4	2	·
O=C(CN1C(=O)S/C(=C\c2ccc(O)cc2)C1=O)c1ccccc1	17	7	35*	7	-7	-1	33*
CCOC(=O)c1sc(NC(=O)CN2CCN(c3ccccc3)CC2)nc1C	6	4	4	6	-1	-2	·
CCC1Oc2ccccc2N(CC(=O)NC2CCCC2)C1=O (stereo not given)	1	0	3	0	5	0	·
O=C1NC(Cc2ccccc2)c2nc3ccc(Cl)cc3c(=O)n2-c2ccc(Cl)cc21 (stereo not given)	-11	·	26*	-4	-5	·	-11
O=C(OCc1ccccc1)/C(=C/c1cccc([N+](=O)[O-])c1)NC(=O)c1ccco1	2	1	4	9	2	4	·
CCOC(=O)C1(CCOc2ccccc2)CCN(Cc2ccc3nonc3c2)CC1	-2	4	31*	-11	4	-1	28*
Cc1nc2c(C(=O)NCc3ccccc3Cl)c[nH]n2c(=O)c1Cl	13	-3	2	6	-2	-1	·
CCC(=O)C1CCCN(C(=O)c2ccc3nc(-c4cccc(OC)c4)oc3c2)C1 (stereo not given)	4	-4	29*	-2	8	0	40*
CN(C(=O)c1ccc(NC(=O)Cc2cccc(NC(=O)C3CCN(C(=O)C4CCCC4)CC3)c2)cc1)C1CCCC1	-2	·	32*	-2	3	·	-5
Cc1ccccc1NC(=O)CSc1ccc(-c2ccco2)nn1	2	17	2	7	2	1	·
COc1ccc(N2CCN(C(=O)COc3ccc(S(=O)(=O)N4CCOCC4)cc3C)CC2)cc1	-1	3	28*	15	6	2	30*
Cc1c(NC(=O)/C=C/c2cn(-c3ccccc3)nc2-c2ccc(F)cc2)c(=O)n(-c2ccccc2)n1C	-6	-4	31*	-5	-8	-7	30*
CCOC(=O)c1c(-c2ccccc2)csc1NC(=O)C1CCCO1 (stereo not given)	-9	10	3	5	-1	-3	·
O=C(NCCCN1CCN(c2cccc(Cl)c2)CC1)c1cccc(N2CCCC2=O)c1	3	11	27*	21	6	-3	33*
Cc1cnc(NC(=O)C2CC=CCC2)s1 (stereo not given)	5	5	-10	-8	-7	-1	·
NC(=O)CC(NC(=O)c1ccccc1)c1ccc(N2CCN(c3ccc(F)cc3)CC2)c([N+](=O)[O-])c1 (stereo not given)	-1	5	27*	21	-4	-8	33*
O=C(Nc1ccc([N+](=O)[O-])cc1)c1cccc(S(=O)(=O)Nc2ccccn2)c1	-4	-4	8	-1	-2	-4	·
SMILES	PME-1 primary	GSTO1 counter	LYPLA2 counter	PREPL inhibitor	LYPLA1 inh	Fam108B counter	LYPLA2 confirm	others
CCCC1CCc2[nH]nc(C(=O)NN)c2C1 (stereo not given)	4	2	0	-5	-3	8	·
CCCOc1ccc(-c2c(=O)n(OCC(=O)OCC)c3ccccc3[n+]2[O-])cc1	-6	1	27*	15	1	3	72*
Nc1ccccc1C(=O)NCCCN1CCN(c2cccc(Cl)c2)CC1	-5	6	30*	11	9	0	40*
CN(Cc1ccccc1)C(=O)c1cccc(NC(=O)C2CCCN(C(=O)OC(C)(C)C)C2)c1 (stereo not given)	·	·	·	8	·	·	·
COc1ccc(C(=O)NCc2nnc(SCC(=O)c3ccc(F)cc3)n2C)cc1OC	-1	-2	-4	2	0	-1	·
COc1ccc(C2=CC3=C(Br)C(=O)C(C)(O)C(=O)C3=CO2)cc1 (stereo not given)	4	15	-2	7	0	4	·
CCOc1ccc(-c2nc(CSCC(=O)NCC3CCCO3)c(C)o2)cc1 (stereo not given)	-6	8	3	15	2	-3	·
O=C(O)c1ccc(CN2C(=O)c3ccc(Oc4ccc([N+](=O)[O-])cc4)cc3C2=O)cc1	-5	7	59*	-25	-5	-4	66*	LYPLA2 gel ABPP=59*
CN(C(=O)c1ccc(NC(=O)Cc2ccc(NC(=O)C3CCCN(C(=O)C4CC4)C3)cc2)cc1)C1CC1 (stereo not given)	-1	·	60*	-1	3	·	61*	LYPLA2 gel ABPP=45
CCCCc1cc(=O)oc2cc(OCC(=O)Nc3cccnc3)c(Cl)cc12	3	-6	28*	5	3	0	14
Cn1c2c(c(=O)n(C)c1=O)C(C(F)(F)F)(C(F)(F)F)N=C(c1ccc(Cl)cc1)N2	9	-12	56*	6	-1	1	1
N#Cc1ccc(COC(=O)c2cnc3ccccc3n2)cc1	6	2	27*	1	2	-1	27*
Cc1ccc(OC(=O)CN2C(=O)c3ccccc3C2=O)cc1C	-1	15	6	-1	1	-2	·
CCOC(=O)C1=C(C)NC2=C(C1c1ccc([N+](=O)[O-])cc1)S(=O)(=O)c1ccccc12 (stereo not given)	4	2	41*	21	1	-5	38*
Nc1cccc(Oc2ccc([N+](=O)[O-])cc2)c1	-5	0	32*	-12	3	-7	35*
